The test system of assay [1] is Human papillomavirus type 1a protein E7 (residues 44-93). As to the kind of experiment: HPV1a E7 fragment binders on microarrays, primary screen, biochemical, small-molecule microarray, residues 44-93, 635 nm fluorescence (AID 1108).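 Note: E7 fragment applied at 1 µg/mL in TBST for 1 h at 4 C; score combines spot fluorescence with its signal to noise ratio.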 The note with it: small-molecule microarray binding, fluorescence 635 nm; higher = more signal.
The nature of assay [2]: modulators of HCV replicon luciferase signal, primary screen, HCV replication inhibitor project, Huh7 cells, luciferase reporter (AID 1109).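 Note: huh7 hepatoma cells harbouring a luciferase neomycin HCV replicon reporter; luciferase luminescence as measure of HCV replicon replication; test concentration not given here.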 The note with it: 48 h, higher = more signal. A general note: A replicon is a self-replicating genome or part of one, used to study replication in cells.
Assay [3] addresses Left-right determination factor 2 (Homo sapiens) (UniProt O00292). As to the kind of experiment: LEFTY2 binders on small-molecule microarrays, primary screen, biochemical, small-molecule microarray, 635 nm fluorescence scan (AID 1110). Particulars: LEFTY2 binding, higher = more signal.
For assay [4], the target named is Calmodulin-1 (Homo sapiens) (UniProt P0DP23). As to the kind of experiment: CALM1 binders on microarrays, EGTA buffer, profiling panel, biochemical, small-molecule microarray, Cy5-labelled CALM1 (AID 1111).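 Note: labelled calmodulin applied in Tris saline Tween buffer holding calcium plus EGTA and DTT.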 Particulars: Cy5-CALM1 binding fluorescence, higher = more signal.
Assay [5] shares this target. Put plainly: calcium-bound CALM1 binders on microarrays, profiling panel, artefact control for SMM control-protein annotation, biochemical, small-molecule microarray, Cy5-labelled CALM1, plus calcium (AID 1112).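 Note: score merges spot fluorescence with signal to noise from triplicate slides.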 Particulars: Cy5-CALM1 binding fluorescence, higher = more signal.
The nature of assay [6]: small-molecule microarray binders of probe aWnt5a, primary screen, biochemical, biotinylated probe, 635/667 nm fluorescence (AID 1113).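 Note: score merges 667 nm fluorescence intensity with signal-to-noise per printed feature.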 Particulars: higher = more signal.
The nature of assay [7]: small-molecule microarray binders of probe aShh, primary screen, biochemical, biotinylated probe, 635/667 nm fluorescence (AID 1114).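 Note: probe is biotin-labelled aShh protein from a stem cell growth factor screen; measures binding of labelled protein to compounds printed on the slide; score merges feature fluorescence at 667 nm with signal-to-noise.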 The note with it: higher = more signal.
The nature of assay [8]: small-molecule microarray binders of probe aNog, primary screen, biochemical, biotinylated probe, 635/667 nm fluorescence (AID 1115).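 Note: probe is biotinylated aNog protein used at 0.15 µg/mL for 1 h at 4 C; z-score combines 667 nm fluorescence of each spot with its signal to noise.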 Particulars: higher = more signal.
Assay [9] has as its target Torsin-1A-interacting protein 1 (Homo sapiens) (UniProt Q5JTV8). Put plainly: LAP1 binders from COS7 cell lysate, primary screen, small-molecule microarray, 635/667 nm fluorescence (AID 1116). The note with it: COS7-hLAP1 lysate binding, 635 nm fluorescence, higher = more signal.
Assay [10] addresses Alpha-bungarotoxin (Bungarus multicinctus) (UniProt P60615). Put plainly: alpha-bungarotoxin binders on microarray, profiling panel, artefact control for SMM control protein annotation, biochemical, small-molecule microarray, Alexa647 label, 635/667 nm fluorescence (AID 1117). Particulars: alpha-BTX-A647 binding fluorescence, higher = more signal.

Left-right determination factor 2 (Homo sapiens), sequence (O00292 whole entry, looked up): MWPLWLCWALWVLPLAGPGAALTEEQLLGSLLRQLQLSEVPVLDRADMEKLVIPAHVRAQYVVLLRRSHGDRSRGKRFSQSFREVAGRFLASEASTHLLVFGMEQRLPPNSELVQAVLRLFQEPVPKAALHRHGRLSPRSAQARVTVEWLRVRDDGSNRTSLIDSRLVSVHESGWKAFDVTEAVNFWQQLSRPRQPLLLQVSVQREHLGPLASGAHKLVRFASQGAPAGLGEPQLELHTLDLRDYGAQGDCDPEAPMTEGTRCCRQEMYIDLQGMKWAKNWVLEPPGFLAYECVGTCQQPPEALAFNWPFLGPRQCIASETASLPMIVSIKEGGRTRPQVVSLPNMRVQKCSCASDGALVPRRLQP
Torsin-1A-interacting protein 1 (Homo sapiens), sequence (Q5JTV8 whole entry, looked up): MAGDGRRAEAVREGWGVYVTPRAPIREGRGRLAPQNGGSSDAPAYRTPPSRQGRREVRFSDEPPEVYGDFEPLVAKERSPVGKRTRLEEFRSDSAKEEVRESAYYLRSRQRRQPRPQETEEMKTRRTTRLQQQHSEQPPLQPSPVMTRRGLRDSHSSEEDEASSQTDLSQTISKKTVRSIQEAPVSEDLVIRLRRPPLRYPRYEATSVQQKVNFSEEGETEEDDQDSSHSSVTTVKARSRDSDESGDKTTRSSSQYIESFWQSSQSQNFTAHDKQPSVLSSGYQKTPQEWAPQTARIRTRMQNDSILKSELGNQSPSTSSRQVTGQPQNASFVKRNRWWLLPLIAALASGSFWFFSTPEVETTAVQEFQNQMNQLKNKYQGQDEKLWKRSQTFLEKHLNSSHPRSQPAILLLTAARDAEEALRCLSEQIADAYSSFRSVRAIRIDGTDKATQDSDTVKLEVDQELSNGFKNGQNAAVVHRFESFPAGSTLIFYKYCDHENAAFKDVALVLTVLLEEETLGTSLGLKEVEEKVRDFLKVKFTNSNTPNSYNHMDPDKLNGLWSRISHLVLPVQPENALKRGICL
Alpha-bungarotoxin (Bungarus multicinctus), sequence (P60615 whole entry, looked up): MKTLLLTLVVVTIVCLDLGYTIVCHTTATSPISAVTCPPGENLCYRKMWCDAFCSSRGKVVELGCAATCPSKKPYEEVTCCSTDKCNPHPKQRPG

Consider `COc1cc2c(cc1OC)CN(C(=O)[C@H]1[C@@H]3C(=O)O[C@@H](c4ccccc4)[C@@H](c4ccccc4)N3[C@@H](c3ccc(O)cc3)[C@]13C(=O)Nc1ccc(C#CCNC(N)=O)cc13)CC2`, for which the composite z-score in assay [1] is -0.208; in assay [3], 0.264; in assay [4] it was -0.123; in assay [5], 0.0061; in [6] it was -0.0403; in assay [7] it was 0.0141. Besides, the composite z-score in [8] is -0.198; in [9], -0.0992; in [10], -0.0782. Also, the z-score in assay [2] was -0.145.
As to `CN1C2C=C(CCCO)C(C3C(=O)N(C(N)=O)C(=O)C32)C1c1ccc(CN2CCCC2)cc1` (stereo not given), the composite z-score in [1] is 0.138; in [3], -0.943; in [4], -0.224; in assay [5], 0.0344; in assay [6], -0.243; in assay [7], 0.0278. In addition, the composite z-score in [8] is -0.328; in assay [9] it was 0.0727; in assay [10], 0.236. Moreover, the z-score in assay [2] is -0.149.
Consider `CC(C)C[C@@H]1NC(=O)[C@H]2C[C@@H](C(=O)NCCCCCCN(C)C)[C@@H](c3ccc(O)cc3)N2C1=O`, for which the composite z-score in assay [1] was 1.09; in assay [3], 1.06; in assay [4] it was -0.631; in [5], -1.19; in [6] it was -0.0337; in [7], 0.207. For the same molecule, the composite z-score was -0.284 in [8], 1.03 in assay [9] and 0.419 in assay [10]. The z-score in assay [2] is 0.414.
As for `O=C1c2ccccc2[C@@]2(Cc3ccccc3N(CC(F)(F)F)C2=O)[C@H](c2ccc(CO)cc2)N1Cc1ccccc1Cl`, the composite z-score is 0.265 in [1]; 0.547 in assay [3]; -0.146 in assay [4]; -0.684 in assay [5]; -0.166 in [6]; -0.17 in [7]. Further, the composite z-score in assay [8] was -0.282; in assay [9] it was 0.156; in assay [10] it was 0.287. The same molecule returned a z-score in assay [2] of 0.078.
As for `CN(C)CCCNC(=O)[C@@]1(c2ccc([N+](=O)[O-])cc2)CC(=O)N(C2CCCCC2)[C@@H]1c1ccc(CO)cc1I`, the composite z-score in assay [1] is 1.41; in [3], -0.104; in [4], -0.0828; in assay [5], -0.245; in [6], -0.0721; in assay [7] it was -0.147. The composite z-score in [8] was -0.606; in assay [9] it was 0.46; in assay [10], 1.03. In assay [2], this molecule yielded a z-score of -3.46.
Take `O=C1[C@H]2C=C(Br)[C@H](C[C@@H]2OCCCCO)[C@@]12CO2`: the composite z-score was -0.875 in assay [1]; 0.307 in assay [3]; -0.442 in assay [4]; -1.04 in assay [5]; -0.0944 in assay [6]; 0.149 in assay [7]. Also, the figures for the composite z-score in [8], in assay [9] and in assay [10] were 0.101, -0.272 and -0.032, respectively. This molecule had a z-score in assay [2] of -1.98.
For the molecule `COCCOC(=O)N1C(=O)[C@@]2(c3cc(C#CCCO)ccc31)[C@H](c1ccc(OCCO)cc1)N1[C@H](c3ccccc3)[C@H](c3ccccc3)OC(=O)[C@H]1[C@@H]2C(=O)N1CCN(c2ncccn2)CC1`, the composite z-score in [1] is 1.37; in assay [3], 0.781; in [4], 1.33; in assay [5], -0.243; in assay [6], -0.131; in [7], -0.0035. In addition, the composite z-score in [8] is -0.483; in [9], 0.398; in assay [10], 0.582. The same molecule had a z-score in assay [2] of -1.46.
`[N-]=[N+]=NCc1ccccc1[C@@H]1OC(c2ccc(OCCCO)cc2)=N[C@]1(Cc1ccccc1N=[N+]=[N-])C(=O)N1CCOCC1`: the composite z-score in assay [1] came to 0.841; in assay [3], 0.404; in assay [4], 1.97; in assay [5], 0.995; in assay [6] it was 0.334; in [7], 0.686. The composite z-score in [8] is 2.35; in assay [9], 1.44; in [10], 1.82. This molecule also returned a z-score in assay [2] of -1.56.
For the molecule `O=C1O[C@@H](c2ccccc2)[C@@H](c2ccccc2)N2[C@@H](c3ccccc3OCCO)[C@]3(C(=O)Nc4ccc(C#CC5=CCCCC5)cc43)[C@@H](C(=O)Nc3nc4ccccc4s3)[C@H]12`, the composite z-score in assay [1] was 1.4; in assay [3] it was 0.501; in assay [4], 1.32; in assay [5], 0.337; in [6] it was -0.0084; in [7], 0.356. In addition, the composite z-score was -0.167 in assay [8], 0.705 in assay [9] and 1.32 in assay [10]. In addition, in [2], the z-score was -2.52.
In the case of `CN(C)CCCC[C@@H]1NC(=O)[C@H]2C[C@@H](C(=O)NCCCCCNC(=O)CS)[C@@H](c3cccc(OCCO)c3)N2C1=O`, the composite z-score is 0.586 in assay [1]; -0.0183 in assay [3]; 0.137 in assay [4]; -0.734 in assay [5]; -0.195 in assay [6]; 0.0796 in assay [7]. The composite z-score is -0.363 in assay [8], 0.898 in [9] and -0.223 in assay [10]. The same molecule returned a z-score in assay [2] of -0.556.
`O=C1O[C@H](c2ccccc2)[C@H](c2ccccc2)N2[C@H]1[C@@H](C(=O)O)[C@]1(C(=O)Nc3ccc(C#CC4=CCCCC4)cc31)[C@H]2c1ccccc1OCCO`: the composite z-score was -0.65 in assay [1]; 0.663 in assay [3]; 1.61 in [4]; 0.179 in [5]; 0.795 in assay [6]; -0.602 in [7]. The values for the composite z-score in [8], in assay [9] and in assay [10] were 0.948, 0.926 and 2.23, respectively. In addition, in assay [2], the z-score is -2.4.
On to `CC(C)N1C(=O)[C@@]2(Cc3ccccc31)c1ccccc1C(=O)N(C1CCCCC1)[C@H]2c1ccc(CO)cc1`, for which the composite z-score in assay [1] is 0.683; in [3], 0.0232; in assay [4], -0.435; in [5] it was -0.56; in [6], -0.063; in assay [7], -0.195. The composite z-score in assay [8] was -0.399; in assay [9] it was 0.103; in assay [10] it was 0.284. Moreover, the z-score in [2] was -1.26.
Regarding `CCOC(=O)C[C@H]1[C@H](OC(=O)Cc2ccc3c(c2)OCO3)[C@@H](NC(=O)c2ccc(-c3ccccc3)cc2)c2cc(OCCCO)ccc2N1C(=O)c1ccc2ccccc2n1`, the composite z-score in [1] was 0.226; in [3] it was 0.445; in assay [4] it was 0.284; in assay [5] it was -0.788; in [6] it was -0.0828; in [7], -0.146. For the same molecule, the composite z-score is -0.261 in assay [8], 0.142 in assay [9] and 0.0797 in assay [10]. In [2], this molecule yielded a z-score of -1.37.
`COC(=O)C(CC#Cc1ccc2c(c1)[C@]1(C(=O)N2)[C@H](c2ccc(O)cc2)N2[C@H](c3ccccc3)[C@H](c3ccccc3)OC(=O)[C@H]2[C@@H]1C(=O)Nc1nc2ccccc2s1)C(=O)OC`: the composite z-score worked out at 1.39 in assay [1]; 0.651 in assay [3]; 1.26 in [4]; 0.213 in assay [5]; 0.0998 in assay [6]; 0.191 in assay [7]. Besides, the composite z-score in [8] was found to be 0.535; in assay [9], 1.63; in assay [10], 1.62. In [2], this molecule yielded a z-score of -0.322.
Consider `CCCC=C(CCC)[C@@H](NS(=O)(=O)c1cccs1)c1ccc(C(=O)OC)cc1`, for which the composite z-score was 1.37 in [1]; -0.452 in assay [3]; 1.6 in assay [4]; 0.85 in assay [5]; 0.105 in [6]; 0.605 in assay [7]. Further, the composite z-score in [8] is 1.41; in [9] it was 0.554; in [10] it was 1.24. In assay [2], this molecule returned a z-score of -2.93.
As for `COc1ccc(CCN2C(=O)[C@@]3(c4ccc([N+](=O)[O-])cc4)CC(=O)N(C4CCCCC4)[C@@H]3c3ccc(CO)cc32)cc1`, the composite z-score is 0.106 in assay [1]; 0.636 in assay [3]; -0.574 in assay [4]; -0.747 in assay [5]; 0.0495 in assay [6]; -0.229 in assay [7]. The composite z-score in assay [8] is -0.33; in assay [9], 0.341; in [10], -0.167. The molecule also yielded a z-score in assay [2] of 0.431.

The values above are taken from PubChem BioAssay.
